Laboratory results from PubChem BioAssay AID588848 (Broad Institute, 2011).
Entries with a potency or affinity are not part of this list. Results filed as inconclusive are left out.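 The calls were made as follows: active = fitted half-maximal inhibiting dose no more than ten times the top valid dose tested; inconclusive = flat activity from -30 to -70%, or unreliable curve fit; inactive = the rest.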

These compounds were tested against CAAX prenyl protease 2 (Homo sapiens) (UniProt Q9Y256) (assay: inhibition of Ras-converting CAAX endoprotease – biochemical, plate reader, dry powder samples, dose response (AID 588848)). Details: yeast membranes expressing human Rce1, fluorogenic peptide cleavage; series mostly up to 30 µM; activity change, negative = inhibition: at the top concentration.
CAAX prenyl protease 2 (Homo sapiens), sequence (Q9Y256 whole entry, looked up): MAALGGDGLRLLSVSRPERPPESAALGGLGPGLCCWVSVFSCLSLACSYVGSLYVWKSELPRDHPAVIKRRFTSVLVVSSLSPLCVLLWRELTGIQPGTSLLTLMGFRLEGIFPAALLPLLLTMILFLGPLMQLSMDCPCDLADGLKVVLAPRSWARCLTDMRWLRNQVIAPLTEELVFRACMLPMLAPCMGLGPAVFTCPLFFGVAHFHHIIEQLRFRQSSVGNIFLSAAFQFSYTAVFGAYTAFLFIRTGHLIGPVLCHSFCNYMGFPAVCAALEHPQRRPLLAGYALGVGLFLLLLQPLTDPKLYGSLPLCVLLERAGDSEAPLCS

Activity change, negative = inhibition, inactive:
Cc1cc(N2CCN(C(c3ccccc3)c3ccccc3)CC2)n2ncnc2n1 -8.64%, CN(C(=O)COC(=O)c1cn(-c2ccccc2)nc1-c1ccccc1)C1CCS(=O)(=O)C1 (stereo not given) -2.52%, Cc1cccc(-c2nnc(SCc3ccc(C#N)cc3)n2Cc2ccco2)c1 13.3%, CCOc1cccc(-c2c(C(=O)N/N=C/c3cccs3)nnn2-c2nonc2N)c1 14%, Cc1ccc(NC(=O)CCc2ccc(S(=O)(=O)NC3CCCCC3)cc2)cc1 9.46%, CCCOc1ccc(-c2c(C(=O)N/N=C/c3cccs3)nnn2-c2nonc2N)cc1 16.2%, COc1ccc(-n2c(SCc3ccc([N+](=O)[O-])cc3)nnc2-c2ccc(C)cc2)cc1 7.73%, Nc1nonc1-n1nnc(C(=O)N/N=C/c2cccc(Cl)c2)c1CSc1ccc(Cl)cc1 18.1%, Cc1ccc(SCc2c(C(=O)N/N=C/c3ccccc3)nnn2-c2nonc2N)cc1 10.5%, CC(C)c1c(C(=O)N/N=C/c2cccc3ccccc23)nnn1-c1nonc1N 8.17%
